From paper PMC12136788
Residue numbers refer to the chain shown, from its start. Over roughly 24,000 sequences, “enrichment r” has its median near 0.99; the highest 2% begin near 3.7. What follows is part of a selection rich in the highest values, with near analogues and random picks from the rest.

T1: UNK ZnF1-3 (human, UniProt Q9C0B0 31-174)
T1 sequence: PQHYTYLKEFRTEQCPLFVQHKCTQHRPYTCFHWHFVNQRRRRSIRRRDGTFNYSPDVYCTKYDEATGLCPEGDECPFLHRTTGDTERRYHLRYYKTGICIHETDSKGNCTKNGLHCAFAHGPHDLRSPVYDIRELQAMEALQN

B1: chr11:6247107:6247108:+_ENSMUSG00000020456_ENSMUST00000003461|mus_mus|FALSE|FALSE (ssRNA)
RNA: GGGAGUUCUACAGUCCGACGAUCAAACAUAGGUUCGUCCAUCUCAUUGUGGCCAUUUCGUCGAUAACACACCAGAUCAACUACAACAUCCUUGUGGAAGGUGUUUCUCCACUCAGCUGCCACCUUGCAUACAUACAUGACAGCCAACAGAGGAUUGAGCAUCA
B2: chr15:76911001:76911002:-_ENSMUSG00000033565_ENSMUST00000166610|mus_hu|motif|central (ssRNA)
RNA: GGGAGUUCUACAGUCCGACGAUCAAGAGCAUGACAAAAUAAAAACACACAAAUUUACGUCUGAUGUUCACCUUGCCCACGGUUUUUUUUUCCUAUCUUAAAACAGUGCAAACAGGUAACUUAUGCUUUUAAAACACCACGACCCAACAGAGGAUUGAGCAUCA
B3: chr17:17165348:17165349:-_ENSG00000141030_ENST00000268717|hu_mus|motif|central (ssRNA)
RNA: GGGAGUUCUACAGUCCGACGAUCUAUUUGAGAGGUGUAUUUAGGCAGCUGUUGUACUUUGCCAAGUAAUAUCAAAGACACGGGAAUAUACUUUUUAUAUGAUUCCAACAUGAUAUGGCUGACGGCCAUGGCAGGAGUAGUUAUCAACAGAGGAUUGAGCAUCA
B4: chr8:74858975:74858976:-_ENSG00000154582_ENST00000284811|hu_mus|hu_hu_hu_mus_True|8_48 (ssRNA)
RNA: GGGAGUUCUACAGUCCGACGAUCGACCUUGUAGGUAAAAUACAUGCACACUUUUGAUAGCACAUGUGAGGGGAUCUCUCUAAAAUUGACCUCAUUGGUUUCAUUCUCAGCAAACUGACCUGGACCACUCAACAUGGCCUUUAUCAACAGAGGAUUGAGCAUCA
B5: chr2:48026839:48026840:+_ENSG00000116062_ENST00000540021|hu_hu|hu_hu_hu_mus_False|48_88 (ssRNA)
RNA: GGGAGUUCUACAGUCCGACGAUCAUAGUGAGCCACUAGCGUCCUAAAUCUCGAACAGUGGCGGUCAUCCGAAAACUGGCCGAUGAAAAACUUUCCCAGUGAAGUGUCCACAAAGCAAACACCAUACACACGAGUGUGACCAGACAACAGAGGAUUGAGCAUCA
B6: chr11:86535762:86535763:-_ENSMUSG00000047126_ENSMUST00000103186|mus_hu|FALSE|FALSE (ssRNA)
RNA: GGGAGUUCUACAGUCCGACGAUCUGCAAAGCACUGAAUGACUUUAUUUGGGACGUUAGCCCUUAGGUACACACUAAGUGCCAAUGUAGGGUCCACAGAUUUCACAAGAUCACCCAGUUCUUCAGAACAUUCCAGCUUAUCUUCCAACAGAGGAUUGAGCAUCA
B7: chr7:118226368:118226369:-_ENSMUSG00000005610_ENSMUST00000162415|mus_hu|FALSE|FALSE (ssRNA)
RNA: GGGAGUUCUACAGUCCGACGAUCCAGCAGCUGCCACCGCAGCUGCCUCCUCAGGAUCCGGUCGUCGGGGAUAGGGAAGGGAGGGGAAAGGGGAACGGAAAACAAAAAAAAGGGGGAGGGAAGGGGGAGGAAGGAGUCGGGGACCAACAGAGGAUUGAGCAUCA
B8: chr19:8913615:8913616:-_ENSMUSG00000071658_ENSMUST00000096259|mus_hu|mus_mus_mus_hu_False|18_18 (ssRNA)
RNA: GGGAGUUCUACAGUCCGACGAUCAGGGUACCAAAACCUUCUGCCUGAAAUGGGUGCCCCACCCAGUAGGGAGUUGCAGCUGAAAGUAUCUGAUGCAGAAGCAGUGACUAUACGAAAGGUCACUAGAGGGGAGGGCCAGGCCAGCAACAGAGGAUUGAGCAUCA
B9: chr17:65740002:65740003:+_ENSG00000130935_ENST00000581375|hu_hu|hu_hu_hu_mus_False|98_108 (ssRNA)
RNA: GGGAGUUCUACAGUCCGACGAUCAACCCGUUCUUGCCUGGAUGAAGAACAGGAAGAUUCAUAUUAAAAAAAAUAUAUAUCCAUCAAGUUAGGUGUGGUGGCCACACCUUUACUCCCAGCACUUUGGGAGGUGGAUCUCUGAGUCAACAGAGGAUUGAGCAUCA
B10: chr7:90019433:90019434:+_ENSMUSG00000057706_ENSMUST00000082237|mus_hu|motif|central (ssRNA)
RNA: GGGAGUUCUACAGUCCGACGAUCAAAUAAUACAGUGUUCUUUGCCAUAAGGCCAUACUAAAAUAAAAAGAUUUAACCCAGCGGCAAAAAAGUUCACUGAACUUAAAUUAAAAUACUUGUAAACAUCUUUGCAAUAUGAAAUAUCAACAGAGGAUUGAGCAUCA
B11: chr7:90019433:90019434:+_ENSMUSG00000057706_ENSMUST00000082237|mus_hu|mus_mus_mus_hu_True|78_98 (ssRNA)
RNA: B10 RNA with U38C, C39U, U42G, G43C, C45A, A46U, C57U, U58A, G82U, G83A
B12: chr18:43483763:43483764:-_ENSMUSG00000024501_ENSMUST00000121805|mus_mus|FALSE|FALSE (ssRNA)
RNA: GGGAGUUCUACAGUCCGACGAUCUGCAGAAUCUACCUUAGUGGCCUGUCUGAUCGCAUGCAUGUAAGUGGGGGUGGGGUGGGGGUGGGGUUCAAAGAAAUUGAGAGUAUGCAAAAACAGAAACCAAAGCAAUUCAUAAAGCUACAACAGAGGAUUGAGCAUCA
B13: 62932219_62936930_2744_CDS_ENSG00000061987_ENST00000546600|human|control|control (ssRNA)
RNA: GGGAGUUCUACAGUCCGACGAUCCAUAUUAACUAAACCAGUUUCUAACAAUUUGGCAACAGCAAAAAGAGAUGGUUCCUUAUUAUUUCCAUAGGCCAUAUCCAUUGCUUCUAGAGACAAGGAGCAAAGUGCAUUUAUUAAAUGCAACAGAGGAUUGAGCAUCA
B14: chr7:90019490:90019491:+_ENSMUSG00000057706_ENSMUST00000082237|mus_mus|FALSE|FALSE (ssRNA)
RNA: GGGAGUUCUACAGUCCGACGAUCUCCGUCACAAUCGUGUGAUUAUUAAAAUAAUACAGUGUUCUUUGCCAUAAGGCCAUACUAAAAAUAAAAAGAUUUAACCCAGCUACAAAAAAGUUCACUGAACUUAAAUUAAAAUACUUGCAACAGAGGAUUGAGCAUCA
B15: chr1:10192443:10192444:+_ENSG00000130939_ENST00000377157|hu_hu|FALSE|FALSE (ssRNA)
RNA: GGGAGUUCUACAGUCCGACGAUCGACAGCCGCCAUGUAACUGAGAGCAGCCUCACGGGUUUCGCCAUUUAACAAAAUACUAUGCAGAAUCUUAAAAAGCUCUUGCCUUCCGAGCUCUAAGUAAUGCUGCAAUGAUUGGCUAACCAACAGAGGAUUGAGCAUCA
B16: chr18:43483763:43483764:-_ENSMUSG00000024501_ENSMUST00000121805|mus_hu|FALSE|FALSE (ssRNA)
RNA: GGGAGUUCUACAGUCCGACGAUCGCAGACUCUUUUACCUUAGUGGCCUGUCUGAUUGCAUGCAUGUAAAUGGGGGGAGGGGAGUCAAACAAAUCAAGGCUAUGCAUAAACAGAAAACAAAGCAAUAUUCGUAAAGCUAGGCAACAACAGAGGAUUGAGCAUCA
B17: chr7:56126341:56126342:+_ENSG00000146731_ENST00000540286|hu_mus|hu_hu_hu_mus_True|8_78 (ssRNA)
RNA: GGGAGUUCUACAGUCCGACGAUCCAUGUUUCUCCUCUUGGCUCUGCGCAGAGCUACUAUGCCUUCUUUCGCAAGGGCAUCUAAGGAAAAGGGGUCAAUCCCCUUUUGAUUAAUAACGACAAAUCCUUUAUCUGAAUCACCACACAACAGAGGAUUGAGCAUCA
B18: chr16:2758876:2758877:+_ENSG00000167977_ENST00000301738|hu_hu|FALSE|FALSE (ssRNA)
RNA: GGGAGUUCUACAGUCCGACGAUCAAUUUUAGUGAAUUAAGUCUUAAUAUCUUUAAAUUAAAAAAACCACAAGCCUAUCUACUAUGUCAAGGUCAAAAAUCAAACAACGCUAAGCGGCCAGCAGCUCCCCAGAGAGGAUGCCCACAACAGAGGAUUGAGCAUCA
B19: chr4:107545374:107545375:+_ENSMUSG00000028613_ENSMUST00000106731|mus_hu|FALSE|FALSE (ssRNA)
RNA: GGGAGUUCUACAGUCCGACGAUCUGAUGGAUAGCCACAAAGCAUAAUCAUCUUAUUUACAAAAAACAAAUGCCCCAAAACCUAAAAAAGCCCCCCCAGCAACCAAACAUCUUCUGUAAAUAUAGUUUUUAAAUGAUGAGUAAGCAACAGAGGAUUGAGCAUCA
B20: 160625162_160625282_3606_3pUTR_ENSG00000136536_ENST00000259050|human|control|control (ssRNA)
RNA: GGGAGUUCUACAGUCCGACGAUCAAAACUACCACCCUUAAAUUUUAUAUUUUUGCUUUAAGACAGACAAUGCAAAGGUAACUGGCAAGAGGUGAGCAAAUGUUUUAGAACAUUUAUAUUAUUGCUUAAAAUGAGAUUUGAAAUCAACAGAGGAUUGAGCAUCA
B21: chr14:78183846:78183847:+_ENSG00000119705_ENST00000557342|hu_hu|hu_hu_hu_mus_False|18_98 (ssRNA)
RNA: GGGAGUUCUACAGUCCGACGAUCUCUCAGAAAUCUUUCUUUCUUUUAUGUUUGAGCUCCGUGCAAAGCCUUUGCUCUUUGAGCUUGAACGUGGAUCUAUGGGAGGGAAAGCACUGUAUUUUCCUGUAAUUUUUUUUUUAAAGACAACAGAGGAUUGAGCAUCA
B22: chr7:135123436:135123437:+_ENSMUSG00000030795_ENSMUST00000077609|mus_mus|FALSE|FALSE (ssRNA)
RNA: GGGAGUUCUACAGUCCGACGAUCGCCUCCGCGACCAUUUCCACCACCCCGAUUGAAGUCAGCUCGGCGGGUAGCAAAUGAAACUUUAAUAGGAUUCCCAGAGAAUUCUUUACCAUCAAACCAGUCGAUAGCUGCUUUAGCAGACAACAGAGGAUUGAGCAUCA

Target: T1, UNK ZnF1-3
Assay: nsRBNS (natural sequence RNA bind-n-seq); RBNS binding buffer (assumed for nsRBNS): 25 mM Tris pH 7.5, 150 mM KCl, 3 mM MgCl2, 0.01% Triton X-100, 500 ug/ml BSA, 20 U/ml SUPERase-In, 4 C; UNK is unkempt and MSI1 is Musashi-1; names of the RNAs are library labels; protein concentration not given here; high values mean tight binding

| Binder | binding signal [enrichment R] |
| --- | --- |
| B1 | 0.764 |
| B2 | 1.59 |
| B3 | 1.03 |
| B4 | 0.645 |
| B5 | 1.19 |
| B6 | 0.581 |
| B7 | 1.19 |
| B8 | 1.83 |
| B9 | 0.827 |
| B10 | 3.64 |
| B11 | 3.77 |
| B12 | 5.48 |
| B13 | 1.11 |
| B14 | 3.65 |
| B15 | 1.03 |
| B16 | 1.62 |
| B17 | 0.804 |
| B18 | 3.89 |
| B19 | 2.81 |
| B20 | 8.45 |
| B21 | 0.693 |
| B22 | 1.3 |
